# High-throughput results from PubChem.
# Compounds with a hit are over-represented: about 1.4% of the library has one in this group of screens.
# Mtb MbtI inh – blocks the Mycobacterium tuberculosis siderophore enzyme MbtI | purified MbtI enzyme, fluorescence intensity read-out | inhibition, % (no concentration beside the values) | 0.89% of 100,000 active; in the data active = inhibition mostly above about 56%, no sharp cut-off; inactive = mostly below about 77%
# AID504770 – E. coli YBA685 growth inhibition, screen for V. cholerae RctB inhibitors. E. coli YBA685 rctB-dependent plasmid, OD600 growth, 3 h; active compounds read low. z-score (concentration not given with the values). 0.27% of 130,000 active. AID 504770; in the data active = z-score below about -2, passing the limit was not always enough
# Mtb MenB inh – inhibitors of Mycobacterium tuberculosis MenB enzyme; P9WNP5; MenB enzyme assay, absorbance read-out; inhibition, % (test concentration not listed); 0.43% of 100,000 active; in the data active = inhibition above about 21%, passing the limit was not always enough
# Polio RdRp inh – poliovirus RNA polymerase inhibition; 0.66% of 150,000 active; poliovirus polymerase elongation, fluorescence polarization; active compounds read low; AID 588519; P03300; % elongation, % (compound at 16.7 µg/mL); in the data active = % elongation below about 90%
# Target sequence (P03300 1749-2209 limits assumed): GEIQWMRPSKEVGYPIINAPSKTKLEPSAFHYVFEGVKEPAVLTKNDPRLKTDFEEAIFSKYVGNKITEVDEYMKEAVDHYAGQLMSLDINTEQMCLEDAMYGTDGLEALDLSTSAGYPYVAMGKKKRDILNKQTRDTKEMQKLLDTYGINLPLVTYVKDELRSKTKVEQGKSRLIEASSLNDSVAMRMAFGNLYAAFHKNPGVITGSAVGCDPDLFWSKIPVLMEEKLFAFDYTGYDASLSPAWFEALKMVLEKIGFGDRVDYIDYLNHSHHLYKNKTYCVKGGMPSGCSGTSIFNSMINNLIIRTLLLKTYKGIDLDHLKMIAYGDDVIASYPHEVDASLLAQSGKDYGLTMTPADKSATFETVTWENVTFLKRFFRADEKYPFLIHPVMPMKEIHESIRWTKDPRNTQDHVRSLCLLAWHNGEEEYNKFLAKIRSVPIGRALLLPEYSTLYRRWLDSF
# Active calls of the source: *; . = no result shown.
SMILES,Mtb MbtI inh,AID504770,Mtb MenB inh,Polio RdRp inh
CS(=O)(=O)c1nc(-c2ccc(Cl)cc2)n[nH]1,.,-0.55,0.0,100.0
CCOC(=O)c1cc(C(=O)OCC)n(C)n1,.,-0.2,-5.5,104.0
O=C(O)C1C2C=CC3(CN(c4ccc(Cl)c(F)c4)C(=O)C13)O2 (stereo not drawn),.,1.95,8.1,100.0
COC(=O)C1(c2ccccc2)NC(c2ccccc2C)C2C(=O)N(C)C(=O)C21 (stereo not drawn),-8.2,-0.35,-54.1,102.0
COc1ccccc1N1CCN(C(=O)c2nc(-c3ccc(C)cc3)n3c2CCCCC3)CC1,.,.,.,109.0
C=C(Br)CSCc1nc2ccccc2[nH]1,.,0.05,.,.
c1ccc(CCn2nnnc2C(c2cccnc2)N2CCCCC2)cc1 (stereo not drawn),-9.4,-0.65,-12.5,104.0
Clc1nc(Cl)nc(Nc2ccccc2)n1,.,0.65,-2.6,87.0*
O=C(NCCc1ccccc1)c1sc(=S)n2c1[nH]c(=O)c1ccccc12,66.5,0,-5.2,95.0
CC(=O)N1CCN(S(=O)(=O)c2cccc(C(=O)NCC34CC5CC(CC(C5)C3)C4)c2)CC1,7.6,0.5,-16.9,106.0
CCN(CCC#N)C(=S)Nc1cc(C(F)(F)F)cc(C(F)(F)F)c1,-10.3,-0.05,7.4,108.0
Nc1c(C(=O)NC2CCCCC2)sc(=S)n1-c1ccccc1,55.5*,0.35,9.3,97.0
O=C(O)c1cn(-c2ccc(F)cc2)c2cc(N3CCNCC3)c(F)cc2c1=O,1.9,-3.55*,-4.4,99.0
CN(C)Cc1n[nH]c(=S)o1,89.6*,2.05,-19.3,75.0*
CCn1cc(C(=O)N2CCN(c3ccc(F)cc3)CC2)c(=O)c2cc(S(=O)(=O)N(C)C3CCCCC3)ccc21,.,.,.,107.0
CCOC(=O)c1c(-c2ccc(C)cc2)csc1NC(=O)c1cc(-c2ccc(OC)cc2)on1,.,.,.,105.0
CCS(=O)(=O)c1nc(S(=O)(=O)c2ccc(Cl)cc2)c(NCc2ccc(OC)cc2)s1,-1.6,-1.85,-8.4,104.0
O=C1c2ccccc2C(=O)N1CCSc1ccccc1,6.0,-0.3,-3.8,100.0
CCCCc1ccc(N2C(=O)C=CC2=O)cc1,97.6*,-1.15,.,101.0
CC(O)CNCc1ccc(-c2ccccc2)o1 (stereo not drawn),1.8,-0.1,8.4,100.0
CCOC(=O)c1c(-c2ccc(C)cc2)csc1NC(=O)c1cc(-c2ccc(Cl)cc2)on1,.,.,.,102.0
Cc1cc(C(=S)NC(=O)c2ccccc2)c(C)n1C,65.3*,0.8,-17.6,102.0
O=C(c1ccccc1)c1ccc(C(=O)O)c(C(=O)O)c1,-0.9,1.5,46.0*,103.0
C=CCc1cccc(/C=N/n2c(-c3ccccc3C)n[nH]c2=S)c1O,12.7,2.6,-58.6,98.0
CC(C)Cn1cc(NC(=O)N2CCN(c3ccccc3)CC2)c2ccccc2c1=O,-20.0,-0.45,0.2,98.0
SMILES,Mtb MbtI inh,AID504770,Mtb MenB inh,Polio RdRp inh
CCCN=c1ssc(=O)n1CCC,66.8*,-1.5,0.4,91.0
Clc1ccc(CNc2nc3ccccc3[nH]2)cc1Cl,-9.2,-2.8*,-11.9,98.0
Cc1ccc(C)c(Cn2cccc2C2=NC(C)(C)CO2)c1,-8.2,-1.05,-8.7,102.0
O=C1NC(c2ccccc2)C(C(=O)c2ccccc2)C(O)(C(F)(F)F)N1 (stereo not drawn),1.8,-0.7,3.4,100.0
CCOC(=O)c1c(-c2ccccc2)csc1NC(=O)c1cc(-c2cccc(Cl)c2)on1,.,.,.,84.0*
O=C(CC1NC(=O)NC1=O)NC1(C(=O)NC2CCCC2)CCCCC1 (stereo not drawn),0.0,-0.3,-32.9,100.0
Cc1ccc(-c2csc(-c3nnn(-c4ccc(C)c(C)c4)c3N)n2)cc1,19.2,2.65,8.5,27.0*
Fc1ccc(/C=N/c2nnc3nc[nH]n23)cc1,.,-0.7,-3.6,88.0*
Cn1c(=O)c(C(=O)NCCCc2ccccc2)cc2cccnc21,17.4,-0.25,-1.3,104.0
O=C(Nc1cccnc1)c1cccnc1C(=O)O,2.8,-0.7,9.1,100.0
O=C(O)c1cn(C2CC2)c2cc(N3CCN(C(=S)S)CC3)c(F)cc2c1=O,.,-8.3*,-77.0,102.0
CNc1nc(-c2ccc3c(c2)CCN3C(=O)C(C)C)cs1,14.1,1.9,35.4*,103.0
CCCCCCSc1n[nH]c(=O)[nH]c1=O,-8.4,-0.4,-8.6,86.0*
CCOCCCNC(=O)CCC(=O)NNc1nc2ccccc2c2nc(C)nn12,.,.,.,36.0*
Cc1ccc(C)c2[nH]c(=O)c(C3NC(=O)c4ccccc4N3)cc12 (stereo not drawn),-28.6,-0.15,41.6*,101.0
COc1ccc(Cl)cc1NC(=O)CN(C)c1nnnn1-c1ccccc1,-7.1,-0.2,-4.7,105.0
O=c1/c(=C\c2ccccc2)sc2nc3ccccc3n12,29.0,-0.4,.,97.0
COC(=O)c1c(-c2cccs2)csc1NC(=O)c1cccc(Cl)c1,.,.,.,82.0*
CCc1cccc2c1=NC(=O)C=2c1c(C)[nH]n(-c2ccccc2)c1=O,84.9*,-0.6,-4.3,97.0
CC(=O)Nc1sc2c(c1CN(C)C)CCCC2,-5.7,-0.75,-12.5,107.0
CCOc1ccc(C(=O)c2c(N)c(-c3nc(-c4ccc5c(c4)OCO5)cs3)c3ccccn23)cc1,.,.,.,105.0
O=c1oc2c3ccccc3oc(=O)c2c2ccccc12,21.6,0.25,-3.0,99.0
COc1ccc2c(c1)CCc1sc(NC(=O)c3cccc(Br)c3)nc1-2,.,.,.,101.0
CCOC(=O)c1c(NC(=O)c2cc(-c3ccc(OC)c(OC)c3)on2)sc2c1CCCC2,.,.,.,98.0
CC(C)CCNC(=O)C1CCN(Cc2cccc(OCc3ccccc3)c2)CC1,.,-0.6,-6.6,74.0*
SMILES,Mtb MbtI inh,AID504770,Mtb MenB inh,Polio RdRp inh
C=C(C)CN(CC)C(=O)CSc1nc2ncc(Cl)cc2[nH]1,64.7,0.25,-18.9,88.0*
COC(=O)C1(C(C)C)NC(c2ccccc2OC)C2C(=O)N(C)C(=O)C21 (stereo not drawn),-6.7,-0.65,27.1*,102.0
O=C1N/C(=N\Nc2ccccc2)S/C1=C\c1ccccc1,80.1*,-0.45,-36.1,108.0
COc1cccc(COCC(O)CN2CCC(C(N)=O)CC2)c1 (stereo not drawn),99.1*,-0.6,-8.7,101.0
CCOc1ccc(NC(=S)NCCCn2ccnc2)cc1,11.1,1.3,-2.1,101.0
O=Nc1ccc(NNC(=O)c2ccccc2O)cc1,45.5,-2.85*,-414.4,101.0
NC(=S)CC(=O)Nc1ccccc1,92.6*,-0.05,-36.2,101.0
CC1COC2=C(N3CCN(C)CC3)C(F)=CC3C(=O)C(C(=O)O)=CN1C23 (stereo not drawn),-102.0,-6.4*,2.3,98.0
O=C(O)c1cccc(N=Nc2sc3ccccc3c2O)c1,89.2,0.9,-208.6,107.0
CCOC(=O)c1sc(=N)n(CC(=O)c2ccc(F)cc2)c1C,10.4,1.9,-7.5,1.0*
Clc1ccc(OCc2nc(CSc3cccs3)no2)c(Cl)c1,-9.9,0.05,-0.6,98.0
Cc1ccccc1CNC(=O)c1cc2cccc3c2n1CCO3,-24.2,0.6,-10.4,104.0
O=C(NCCc1ccccc1)C1CCN(Cc2cc3ccccc3n2Cc2cccc(Cl)c2)CC1,.,.,.,106.0
COc1ccc(C)cc1NS(=O)(=O)c1ccc(-c2cnc(C3CC3)o2)cc1,.,.,.,105.0
Cc1cc(=S)nc(C(C)C)[nH]1,90.7*,-3.55,-52.7,100.0
Oc1ccc(O)c(C2CC3CCC2C3)c1 (stereo not drawn),102.5*,-0.4,-30.2,99.0
O=C1Cc2ccccc2C(=O)N1c1cccc(Cl)c1,-0.4,-1.15,-34.9,78.0*
CC(C)NS(=O)(=O)c1ccc(OCC(=O)NCc2ccco2)cc1,-11.8,-0.7,.,.
CC1=C(C(=O)Nc2cccc(C(=O)N3CCN(c4ccc(F)cc4)CC3)c2)SCCO1,13.4,0.2,-16.6,103.0
CCOc1cc2c(cc1OCC)C1C(C(=O)N3CCCCC3)c3ccccc3C(=O)N1CC2 (stereo not drawn),-7.7,-0.4,-19.1,101.0
O=C(c1cc(O)ccc1O)c1coc2ccc(O)cc12,99.8*,0.55,12.7,101.0
